Experimental data taken from PubChem BioAssay AID1159580 (chemical genetic matrix, 2015).
Several values for one entry are separate records, joined by “and”; a condition that tells them apart may be missing. Equal values may be shown once. About 2,000 (36%) of roughly 5,500 compounds were called active. Another 18% or so got no clear call; they are omitted. Rule as the data show it: active = normalized growth mostly below about 0.91 (no sharp cut-off); inconclusive = no clear call, values can overlap the other calls; inactive = mostly above about 0.92. The list shows a part of the results.

Test: chemical genetic growth profiling, strain panel (AID 1159580);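 also: tested at 20 µM; growth read once vehicle control cultures reached saturation at 30 °C; 1 = growth at the plate median or of vehicle wells; lower values mean less growth of the strain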
Details: S. cerevisiae deletion strains, growth OD

Measured: normalized growth

COc1ccc2c(C)cc(=O)oc2c1
inactive: locus YAL013W, strain DEP1, hits give low values 1.02 | locus YAL021C, strain ccr4, hits give low values 0.979 | locus YAL026C, strain drs2, hits give low values 0.989 | locus YAL030W, strain snc1, hits give low values 1.02 | locus YBL061C, strain skt5, hits give low values 0.993 | locus YBR009C, strain hhf1, hits give low values 1.01 | locus YBR021W, strain FUR4, hits give low values 0.976 | locus YBR023C, strain chs3, hits give low values 0.989 | locus YBR171W, strain sec66, hits give low values 0.985 | locus YBR229C, strain ROT2, hits give low values 1.01 | locus YBR231C, strain swc5, hits give low values 0.987 | locus YBR279W, strain paf1, hits give low values 0.995 | locus YCL011C, strain gbp2, hits give low values 0.999 | locus YCL016C, strain dcc1, hits give low values 0.997 | locus YCL029C, strain bik1, hits give low values 1.03 | locus YCL061C, strain MRC1, hits give low values 0.995 | locus YCL069W, strain vba3, hits give low values 0.964 | locus YCR088W, strain abp1, hits give low values 0.979 | locus YDL005C, strain med2, hits give low values 0.974 | locus YDL035C, strain GPR1, hits give low values 1.02 | locus YDL040C, strain nat1, hits give low values 0.99 | locus YDL074C, strain BRE1, hits give low values 0.995 | locus YDL101C, strain DUN1, hits give low values 1.02 | locus YDL134C, strain PPH21, hits give low values 0.992 | locus YDL185W, strain tfp1, hits give low values 1.04 | locus YDL192W, strain arf1, hits give low values 1.02 | locus YDR001C, strain nth1, hits give low values 0.981 | locus YDR069C, strain doa4, hits give low values 1 | locus YDR101C, strain arx1, hits give low values 1.01 | locus YDR137W, strain rgp1, hits give low values 0.979 | locus YDR159W, strain sac3, hits give low values 0.995 | locus YDR162C, strain NBP2, hits give low values 1.03 | locus YDR195W, strain ref2 1.04 | locus YDR297W, strain sur2, hits give low values 1.01 | locus YDR318W, strain mcm21, hits give low values 1.02 | locus YDR334W, strain swr1, hits give low values 0.956 | locus YDR335W, strain msn5, hits give low values 0.981 | locus YDR388W, hits give low values 1.01 | locus YDR392W, strain spt3, hits give low values 0.978 | locus YDR502C, strain sam2, hits give low values 1.03 | locus YEL003W, strain gim4, hits give low values 0.982 | locus YEL037C, strain rad23, hits give low values 0.973 | locus YEL061C, strain CIN8 (second series), hits give low values 0.975 | locus YER015W, strain faa2, hits give low values 1 | locus YER016W, strain bim1, hits give low values 0.998 | locus YER110C, hits give low values 1.02 | locus YER111C, strain swi4, hits give low values 0.992 | locus YER155C, strain BEM2 (second series), hits give low values 0.976 | locus YER155C, strain BEM2, hits give low values 1.01 | locus YER167W, strain BCK2, hits give low values 1 | locus YFR010W, strain ubp6, hits give low values 0.966 | locus YGL078C, strain dbp3, hits give low values 1.03 | locus YGL086W, strain mad1, hits give low values 1 | locus YGL167C, strain pmr1, hits give low values 0.983 | locus YGL173C, strain kem1, hits give low values 0.983 | locus YGL227W, strain vid30, hits give low values 0.993 | locus YGL240W, strain doc1, hits give low values 0.99 | locus YGL248W, strain PDE1, hits give low values 1.02 | locus YGL253W, strain hxk2, hits give low values 0.994 | locus YGR078C, strain PAC10, hits give low values 1.01 | locus YGR135W, strain pre9, hits give low values 1.01 | locus YGR252W, strain gcn5, hits give low values 0.981 | locus YHR013C, strain ard1, hits give low values 0.956 | locus YHR027C, strain rpn1, hits give low values 1 | locus YHR030C, strain SLT2, hits give low values 1 and 0.963 | locus YHR079C, strain IRE1 (second series), hits give low values 1.02 | locus YHR079C, strain IRE1, hits give low values 0.98 | locus YHR094C, strain hxt1, hits give low values 1.03 | locus YHR129C, strain ARP1, hits give low values 1.01 | locus YHR142W, strain chs7, hits give low values 0.97 | locus YHR200W, strain rpn10, hits give low values 1.01 | locus YIL066C, strain RNR3, hits give low values 1.01 | locus YIL073C, strain SPO22, hits give low values 1.06 | locus YIL125W, strain kgd1, hits give low values 1.04 | locus YIR030C, strain dcg1, hits give low values 1.03 | locus YJL092W, strain hpr5, hits give low values 0.999 | locus YJL095W, strain BCK1 (second series), hits give low values 0.99 | locus YJL095W, strain BCK1, hits give low values 1.02 and 0.987 | locus YJL115W, strain asf1, hits give low values 0.976 | locus YJL129C, strain trk1, hits give low values 1.01 | locus YJL134W, strain LCB3, hits give low values 1 | locus YJL154C, strain vps35, hits give low values 0.97 | locus YJL164C, strain tpk1, hits give low values 0.983 | locus YJL166W, strain qcr8, hits give low values 0.968 | locus YJL168C, strain set2, hits give low values 1.03
